This note sets out measurements from PubChem BioAssay AID1942 (Johns Hopkins Ion Channel Center, 2009).

About 580 (24%) of roughly 2,400 compounds were called active. The list is a sample of the results. Unmarked numbers belong to inactive results.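 Rule for the calls: active = activity change at or above the mean plus 3 SD of buffer wells without dofetilide, per plate; inactive = the rest.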

For the assay, the target named is Potassium voltage-gated channel subfamily KQT member 2 (Rattus norvegicus) (UniProt O88943). Description: rat KCNQ2 channel activation by compounds alone, confirmation, counter-screen for hERG block protector project, cell-based, CHO, FluxOR thallium flux (AID 1942).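 Note: normalized value minus buffer-control mean plus three SD of buffer wells.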 To be noted: CHO-KCNQ2 cells, FluxOR thallium flux fluorescence; at 10 µM; stronger effect = higher value.
Sequence of Potassium voltage-gated channel subfamily KQT member 2 (Rattus norvegicus) (O88943 whole entry, looked up): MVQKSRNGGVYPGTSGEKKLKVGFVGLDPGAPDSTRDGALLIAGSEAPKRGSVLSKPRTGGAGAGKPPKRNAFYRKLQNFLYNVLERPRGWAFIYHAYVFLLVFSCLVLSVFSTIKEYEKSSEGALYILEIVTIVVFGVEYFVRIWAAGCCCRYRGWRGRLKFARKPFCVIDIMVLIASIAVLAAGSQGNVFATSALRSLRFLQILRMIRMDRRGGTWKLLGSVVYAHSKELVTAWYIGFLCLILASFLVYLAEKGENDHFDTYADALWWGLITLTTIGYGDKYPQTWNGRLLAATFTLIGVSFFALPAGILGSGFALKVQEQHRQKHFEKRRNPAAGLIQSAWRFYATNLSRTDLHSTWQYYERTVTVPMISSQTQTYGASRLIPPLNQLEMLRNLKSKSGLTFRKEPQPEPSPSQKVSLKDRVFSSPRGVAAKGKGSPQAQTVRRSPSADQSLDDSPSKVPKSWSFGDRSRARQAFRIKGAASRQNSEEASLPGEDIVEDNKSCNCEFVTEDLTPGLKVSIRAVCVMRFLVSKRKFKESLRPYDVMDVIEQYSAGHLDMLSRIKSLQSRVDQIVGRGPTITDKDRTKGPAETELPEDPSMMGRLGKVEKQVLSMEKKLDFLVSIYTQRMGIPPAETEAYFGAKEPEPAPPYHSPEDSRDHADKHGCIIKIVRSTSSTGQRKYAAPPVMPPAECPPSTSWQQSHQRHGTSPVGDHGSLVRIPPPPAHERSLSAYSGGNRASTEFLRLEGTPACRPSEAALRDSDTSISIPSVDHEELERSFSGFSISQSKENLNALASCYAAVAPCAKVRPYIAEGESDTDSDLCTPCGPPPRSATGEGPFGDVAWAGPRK
Consider `O=C(NNc1nc2c(F)cccc2s1)c1cc(=O)c2ccccc2o1`, for which the activity change, less the hit threshold is -19.2%.
In the case of `COc1cccc(/C=N/Nc2nc3ccccc3[nH]2)c1O` it was -3.2%; in that of `COc1ccc(OCC(=O)Nc2c3c(nn2-c2ccc(OC)cc2)CS(=O)(=O)C3)cc1`, -16.4%; in that of `CCOC(=O)c1c(NC(=S)NC)sc2c1CCCC2`, 13% (active).
In the case of `Cc1cccc(C)c1NC(=S)NC(=O)c1ccc(Br)o1` it was 66.5% (active); in that of `CSc1nc2c(c(=O)[nH]1)C(c1ccc(F)cc1)CC(=O)N2` (centres undefined), -16.4%; in that of `O=C(O)c1cc(-c2cccc([N+](=O)[O-])c2)n[nH]1`, -19.6%.
For `CCn1c(=S)[nH]c2c(c1=O)C(C)(C)Cc1ccccc1-2` the value was 35.3% (active); for `COc1cc(/C=C2/SC(=S)N(CC(=O)O)C2=O)ccc1OCC(=O)Nc1ccc(C)c(C)c1`, -18.3%; for `COc1ccc(OC)c(NC(=S)NC(=O)c2ccc(Br)o2)c1`, -6.9%.
Regarding `O=C1c2nc3cc(-c4ccco4)[nH]n3c(=O)c2CN1Cc1ccccc1`, the activity change, less the hit threshold was -13.6%.
In the case of `COc1cccc(C(=O)NNC(=O)C(=O)Nc2ccc(C)c(Cl)c2)c1` it was 66.8% (active).
For `O=C(CN1CCN(Cc2ccccc2)CC1)NCc1ccccc1Cl` the value was -10.1%; for `C=CCn1c(=S)[nH]c2ccc(Br)cc2c1=O`, 12.4% (active).
In the case of `O=C(Cc1ccc(Cl)cc1)Nc1cccc(-c2nnc(-c3ccco3)o2)c1` it was -13.4%; in that of `Cc1cccc(/C=C2/S/C(=N/N=C3\CC4CCC3(C)C4(C)C)NC2=O)c1` (centres undefined), -10.5%; in that of `N#C/C(=N\Nc1ccccc1F)c1nc(-c2ccccc2)cs1`, -27.5%.
With `CN(C)S(=O)(=O)c1cc(NC2CC(=O)N(c3ccc(F)cc3)C2=O)ccc1Cl` (centres undefined), the activity change, less the hit threshold is -7.3%.
For `CCNC(=S)Nc1nc2c(cc1C(=O)OCC)CCCC2` the value was 6.4% (active).
Turning to `Cc1nnc(N2C(=O)C(=O)/C(=C(\O)c3ccc4c(c3)CC(C)O4)C2c2ccccc2)s1` (centres undefined), the activity change, less the hit threshold was -7.2%.
For `Cc1ccccc1-c1nnn(CC(=O)NCc2ccc3c(c2)OCO3)n1` the value was -24.5%; for `O=C(NC(=S)Nc1nc2ccccc2s1)c1ccco1`, 40.4% (active).
For `CCN(c1ccccc1)S(=O)(=O)c1ccc(NC(=S)NC(=O)c2ccc(Br)o2)cc1` the value was 0.3% (active); for `Cc1ccc(-c2nc(CSCC(=O)N3CCOCC3)c(C)o2)cc1`, -25.1%; for `CCOC(=O)c1cnc(-n2nc(C)cc2C)nc1NNc1nc(-c2ccccc2)cc(-c2ccccc2)n1`, -15%.
In the case of `O=C(N/N=C/c1ccsc1)C1CC1` it was -15.9%.
On to `COc1cc(/C=C/C(=O)O)ccc1OS(=O)(=O)c1cc(C)ccc1C`, for which the activity change, less the hit threshold was -16.4%.
`COc1ccccc1C(=O)NNC(=O)C(=O)Nc1ccc(C)c(Cl)c1`: the activity change, less the hit threshold was 126% (active).
In the case of `COc1ccc(C(CC(=O)N2CCOCC2)c2c(O)cc(OC)cc2OC)cc1` (centres undefined) it was -14.7%.
For `Cc1cccc(NC(=S)NC(=O)c2cc(-c3ccccc3)nc3ccccc23)c1` the value was -14.7%.
In the case of `Cn1nnnc1SCC(=O)NC1CCCc2ccccc21` (centres undefined) it was -30.8%; in that of `O=C(NC(=S)N1CCCC(C(F)(F)F)C1)c1ccc(F)cc1` (centres undefined), 24.6% (active); in that of `CCCCOC(=O)Nc1nnc(C(C)C)s1`, -15.9%.
For the molecule `Cc1sc2nc(CN3CCOCC3)[nH]c(=S)c2c1C`, the activity change, less the hit threshold was 93.4% (active).
For `Cc1ccccc1OCC(=O)NNC(=O)c1ccc2c(=O)n3c(nc2c1)CCC3` the value was -15.4%; for `O=C(Nc1ccsc1C(=O)O)c1ccccc1Cl`, -14.7%; for `C=CCNC(=S)N/N=C(\C)c1ccc(OC)cc1`, -13.1%.
As to `O=C(Nc1nnc(SCC(=O)N2CCCCC2)s1)C1CCCCC1`, the activity change, less the hit threshold is -14.2%.
For `O=C(O)COc1ccccc1/C=C1\SC(=S)N(NC(=O)c2ccccc2O)C1=O` the value was -12.9%; for `C=CCn1c(SCc2ccc(C(=O)O)cc2)nc2sc(C)c(C)c2c1=O`, 46.6% (active); for `CC(=O)Nc1ccc(S(=O)(=O)N2CCC(NC(=O)c3ccccc3)CC2)cc1`, -20.1%.
In the case of `CCCCC(=O)Nc1cccc(C(=O)Nc2ccccc2C(=O)O)c1` it was -4%.
For `O=c1cc(O)c2sc(Nc3ccc(F)c(Cl)c3)nc2[nH]1`, the activity change, less the hit threshold is -20.3%.
For `S=c1[nH]nc(-c2n[nH]c3c2CCC3)n1/N=C/C=C/c1ccccc1` the value was -26.2%.
In the case of `O=C(N/N=C/c1cccs1)C(=O)Nc1cccc(Cl)c1` it was -12.5%; in that of `O=C(O)c1cc(N/N=C/c2ccc(-c3ccccc3)cc2)ccc1Cl`, -22.4%; in that of `Cc1ccc(C2C(C#N)=C(N)OC3=C2C(=O)CC(C)(C)C3)s1` (centres undefined), -16.9%.
In the case of `Cc1c(-c2ccccc2)sc2nc[nH]c(=S)c12` it was 43.6% (active).
Take `Cc1c(Cl)cccc1NC(=S)N=Nc1c(O)n(CN2CCOCC2)c2ccccc12`: the activity change, less the hit threshold was 4.9% (active).
In the case of `O=C1N(CN2CCN(Cc3ccccc3)CC2)c2ccccc2C12OCCCO2` it was -12.5%.
In the case of `CCCCCC(=O)NNC(=S)NC(=O)c1ccc([N+](=O)[O-])cc1` it was -31.9%; in that of `CCc1ccc2[nH]c(=O)c(-c3ccccc3)c(O)c2c1`, -20.4%; in that of `CC(C)CSC1=NSC2=NC(=O)/C(=C\c3ccccc3)C(=N)N12`, 1.1% (active).
In the case of `CN(Cc1cnn(C)c1)C(=O)C1CCC(=O)N(Cc2cccc(C(F)(F)F)c2)C1` (centres undefined) it was -19.6%; in that of `O=C(N=Nc1c(O)[nH]c2ccc([N+](=O)[O-])cc12)c1cc(-c2ccccc2Cl)nc2ccccc12`, -10.8%; in that of `COc1ccc(CCNC(=O)CSc2ccc3nnc(CCNC(=O)c4ccccc4)n3n2)cc1OC`, -18.6%.
On to `COc1ccc(NC(=S)NC(=O)c2csnn2)cc1`, for which the activity change, less the hit threshold is 52.2% (active).
On to `O=C(/C=C/Nc1ccc(F)cc1)c1ccco1`, for which the activity change, less the hit threshold is -17.3%.
In the case of `Cc1ccc(OC(=O)c2ccc(Br)o2)cc1` it was 46.8% (active).
For `O=C(CS(=O)(=O)Cc1ccccc1)Nc1ccc(Cl)cn1` the value was -21.6%; for `O=C(Cn1c(=O)c2cccn2c2ccccc21)NCCc1ccc(Cl)cc1`, -34.9%; for `COc1ccc(NC(=O)C(=O)NNC(=O)c2ccc(Cl)cc2Cl)cc1`, -7.7%.
For the molecule `CNC(=O)c1[nH]cnc1C(=O)Nc1ccccn1`, the activity change, less the hit threshold was -9.6%.
With `O=C(NN1C(=O)C2C(c3ccccc3)C=CC(c3ccccc3)C2C1=O)c1ccncc1` (centres undefined), the activity change, less the hit threshold was -42.5%.
In the case of `O=C(Cn1cnc2ccccc21)c1ccccc1` it was -11.5%.
In the case of `Brc1ccc(-c2noc(CCc3ccccc3)n2)cc1` it was -24.9%.
For `Cc1ccc(C)c(Cn2c(O)c(N=NC(=S)Nc3ccccc3F)c3ccccc32)c1` the value was -11.3%; for `COc1ccc(S(=O)(=O)N2CCN(C(=O)CNC(=O)c3ccc4c(c3)OCO4)CC2)cc1`, -12.9%; for `Cc1[nH]n(-c2ccc(F)cc2)c(=O)c1/C=N/c1sc2c(c1C#N)CCCC2`, 21.6% (active).
`Cc1ccc(/C=N/Nc2ccc(C(=O)O)cc2)o1`: the activity change, less the hit threshold is -9.1%.
As to `S=c1nc(-c2ccc(Br)cc2)[nH]c2ccccc12`, the activity change, less the hit threshold was 100% (active).
In the case of `Oc1ccc(Br)cc1-c1n[nH]c(=S)n1Cc1ccccc1` it was -4.7%; in that of `Cc1ccc(NS(=O)(=O)c2cn(C)c(=O)n(C)c2=O)c(C)c1`, -0.5%.
With `C[n+]1ccccc1COc1ccc(C(C)(C)C)cc1`, the activity change, less the hit threshold was -21.7%.
In the case of `O=C(NC(=S)NCCc1ccc(Cl)cc1)c1ccco1` it was -7.7%; in that of `Cc1ccsc1/C=N/NC(=O)CNC(=O)c1ccccc1`, -13.4%; in that of `COc1ccc(-c2csc(NC(=S)NC(=O)c3ccco3)n2)cc1`, -0.4%.
As for `COc1ccc2nc(NC(=S)NC(=O)c3ccco3)sc2c1`, the activity change, less the hit threshold was 27.9% (active).
Regarding `COc1cccc(/C=N/n2c(SC)nnc2-c2ccccc2)c1O`, the activity change, less the hit threshold is 2.8% (active).
For `Cc1ccc(N/C=C/C(=O)c2cccs2)cc1` the value was -18%; for `O=C(COC(=O)c1cc(S(=O)(=O)NCc2ccccc2)ccc1O)NCc1ccccc1`, -13.2%.
Regarding `CCOC(=O)C(=CNc1cc(C)ccc1[N+](=O)[O-])C(=O)OCC`, the activity change, less the hit threshold is -8.6%.
`O=C(CC1NC(=O)NC1=O)Nc1ccccc1` (centres undefined): the activity change, less the hit threshold is -21.4%.
For `Cc1cc(=S)[nH]c2c(C)cccc12` the value was -3.9%; for `CCNC(=O)C/C(C)=N/NC(=O)C(=O)Nc1ccc(CC)cc1`, 4.9% (active); for `CCOC(=O)c1c(NS(=O)(=O)c2ccc(Br)cc2)sc2c1CCC2`, 5.6% (active).
As to `Cc1ccc(NC2=CC(=O)OC(C)C2)cc1` (centres undefined), the activity change, less the hit threshold was -17.3%.
For `O=C(c1ccc(Cl)c(S(=O)(=O)N2CCCC2)c1)N1CCN(c2ccccc2F)CC1` the value was -7.1%.
In the case of `O=C(O)CNC(=O)c1ccc(NC(=O)/C(=C/c2ccccc2)NC(=O)c2ccco2)cc1` it was -25.9%; in that of `O=C(CC1CCCC1)Nc1ccc2c(c1)CCC2`, 54.5% (active).
Turning to `O=C(c1ccc(CS(=O)c2cccc(Cl)c2)o1)N1CCCCCC1` (centres undefined), the activity change, less the hit threshold was -25.8%.
In the case of `O=C(NC(=S)Nc1cccc(Cl)c1N1CCCCC1)c1cccs1` it was -12.7%; in that of `COc1ccc(CC(=O)Nc2ccc(-c3noc(-c4ccccc4OC)n3)cc2)cc1`, -16.7%.
For `Oc1c(N=NC(=S)Nc2ccccc2F)c2ccccc2n1Cc1ccccc1Cl` the value was -10%; for `c1ccc(SSc2ccccn2)nc1`, -14%; for `NNC(=O)CNc1ccccc1Cl`, -15.1%.
For `O=C(CCSc1ccc(Br)cc1)c1ccc(O)cc1` the value was -15%; for `O=C(NC(=S)Nc1ccccc1Br)c1ccco1`, 18.2% (active); for `O=C(NC(=S)N(CCc1ccccc1)CCc1ccccc1)c1ccco1`, 36% (active).
